In the OligoGym collection:
Also: reference of the scale not given here.

These sequences were tested against GAB3 (assay: pooled miR-30 sensor sort-seq; sequence = guide strand). Conditions: shRNA.
TTTTGTGCTCTGGAGAGCCTGT showed a sensor-assay potency score (higher = more potent) of -0.572. TTGACCAGCTATCACATCTGGT gave a sensor-assay potency score (higher = more potent) of -0.37. TTGACCTGTGTTGACCATCAGT showed a sensor-assay potency score (higher = more potent) of -0.72. In the case of TTTTCTATCTCCAATCTGGTGT, the sensor-assay potency score (higher = more potent) is reported as 0.0351. In the case of TAGTACTCCAAGACATCGGGGT, the sensor-assay potency score (higher = more potent) is reported as 0.697. For TTCCACACTGCACACTCGCTGA, the sensor-assay potency score (higher = more potent) was -0.565. In the case of TTATTCTGAAATTCCTTCCGAA, the sensor-assay potency score (higher = more potent) is reported as 0.459.

The sequences below were run against GABBR1 in the same assay as above. Conditions: shRNA.
ATGGTAGCAATCTTCTTCCAGC was tested, and the sensor-assay potency score (higher = more potent) was -1.28. TAGCCAATCTTCTTGTAGCTGC was tested, and the sensor-assay potency score (higher = more potent) was -0.0319. Work on TTCTGTGACAAGGAGAGGGTGT yielded a sensor-assay potency score (higher = more potent) of 0.0904. Work on TCTTGGTGAACATGGAACCGTA yielded a sensor-assay potency score (higher = more potent) of -1.08. TCCTTCTTTGTGAAGACCGTGT was tested, and the sensor-assay potency score (higher = more potent) was -0.749. Sequence TTGTTGTTGGTCGATGACCCTG has a sensor-assay potency score (higher = more potent) of -1.05. TTGAGATTCGGGGAGATCCTTC was tested, and the sensor-assay potency score (higher = more potent) was -0.396. Sequence TTGTGAGTGTAGACTGAGGGTA has a sensor-assay potency score (higher = more potent) of -0.0666. Work on TTCAGCATGACAATCTCAGTTG yielded a sensor-assay potency score (higher = more potent) of -0.723. Sequence TTCTCCTTCTCCAACAGCCGGG has a sensor-assay potency score (higher = more potent) of -0.705. Work on TTGGATAGCATGTTCTTCCCAG yielded a sensor-assay potency score (higher = more potent) of 0.0924. TAGTACATGAATGCAATGGAGA was tested, and the sensor-assay potency score (higher = more potent) was -0.803. In the case of TGAGGTTCCACATCCTAGCAGC, the sensor-assay potency score (higher = more potent) is reported as -0.132. With TTCTCATCAACTATCCACTGGA the sensor-assay potency score (higher = more potent) was 0.124. With TAGACAAATTGCACATGCCTAC the sensor-assay potency score (higher = more potent) was -0.546. TAAGACTTGGAGCAGATTCGGA showed a sensor-assay potency score (higher = more potent) of -0.862. TTTTCAAAGAGTTTCACGCGGG showed a sensor-assay potency score (higher = more potent) of -0.189. TAGGTCCATCTGTCTATCCCAA showed a sensor-assay potency score (higher = more potent) of -0.913. TGGATCACACTTGCTGTCGTGG gave a sensor-assay potency score (higher = more potent) of -0.99. Work on TAGTTTCTCCACAAATTCCTGG yielded a sensor-assay potency score (higher = more potent) of -0.496. With TAGTCCGGCAGGATGTCCCTGC the sensor-assay potency score (higher = more potent) was -0.16.

The sequences below were run against GABRA1 in the same assay as above. Conditions: shRNA.
With ATTGTCATAACCATCTAGGAGT the sensor-assay potency score (higher = more potent) was -0.817. In the case of TACATCTATTGTATATTCCATA, the sensor-assay potency score (higher = more potent) is reported as -0.691. Sequence TTAACAACATTCCAACAGCTAA has a sensor-assay potency score (higher = more potent) of -1.39. Sequence TATATATCTACAAATGACCTAG has a sensor-assay potency score (higher = more potent) of 0.243. Sequence TTGTATAAGCATAACTTCCAAA has a sensor-assay potency score (higher = more potent) of -0.726. With TCTGCTACAACCACTGAGCGTG the sensor-assay potency score (higher = more potent) was -0.543. Sequence TATTTATCTCTAAAACATCTGG has a sensor-assay potency score (higher = more potent) of -0.271. In the case of TACTTGACTGGACAATTCCAGA, the sensor-assay potency score (higher = more potent) is reported as -1.07. TAGCTTGTGAAATTTAGGCAGG was tested, and the sensor-assay potency score (higher = more potent) was -0.747. TAAACAACTTCTGCTCTTGTAT showed a sensor-assay potency score (higher = more potent) of -0.033. TTAGACGTGATCCATCTTCTGC gave a sensor-assay potency score (higher = more potent) of -0.591.
